# Source: PubChem BioAssay (National Center for Advancing Translational Sciences (NCATS))
# DT40 TDP1 CPT: DT40-hTDP1 cell growth loss with CPT; chicken DT40 Tdp1-/-;hTDP1 cells + 20 nM CPT, ATP luminescence, 48 h; 420,000 compounds, 12% hits; Potency, µM (titrated, usually from 46.2 µM), actives largely listed as inhibitors; note: nearly all actives have a fitted effect of over 55% in size
#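 Cell growth measured by CellTiter-Glo luminescence after a minimum 48 h, 37 C compound exposure with 20 nM CPT in Tdp1-knockout DT40 cells stably expressing hTDP1, seeded 400/well; qHTS titration format.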
# KB-V1 MDR tox: kills drug-selected multidrug resistant KB-V1 cells; KB-V1 MDR cells viability, CellTiter-Glo, 72 h; Potency, µM (highest dose often 46.1 µM), hits mostly cytotoxic; 400,000 compounds, 3.4% hits; AID 1347076; note: nearly all actives have a fitted effect of over 60% in size
#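 Cells of the MDR subline KB-V1 are plated, dosed with compound at multiple concentrations, and incubated 72 h at 37 degrees C; CellTiter-Glo is then added and luminescence read after 10 min.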
# KB-3-1 tox: KB-3-1 parental cell cytotoxicity. 400,000 compounds, 1.4% hits. AID 1347075. Potency, µM (titrated, usually from 46.1 µM), hits mostly cytotoxic. KB-3-1 viability, CellTiter-Glo ATP luminescence, 72 h; note: nearly all actives have a fitted effect of over 60% in size
#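 Cytotoxicity measured as CellTiter-Glo luminescence after 72 h at 37 C. Compound titrations were pinned onto drug-naive KB-3-1 parental adenocarcinoma cells grown in DMEM with 10% FBS, and normalized data fitted to concentration-response curves.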
# HT1080 IDH1KD tx: toxicity to HT-1080 IDH1 knockdown cells (counter line). HT-1080 IDH1 knockdown viability, ATP luminescence, 48 h. Potency, µM (series often up to 46.1 µM), most hits filed as cytotoxic. 360,000 compounds, 2% hits. AID 686971
#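 Assay cells: HT-1080 with IDH1 knockdown, 750 per well, RPMI/5% FBS. Exposure: 48 h at 37 °C following 2 h pre-incubation. Read: CellTiter-Glo luminescence; fitted concentration-response, curve class assigned.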
# HT1080NT lethal: kills 2HG-producing HT-1080-NT fibrosarcoma cells | HT-1080-NT fibrosarcoma viability, CellTiter-Glo ATP luminescence, 48 h | Potency, µM (series often up to 46.1 µM), usual class: cytotoxic | 360,000 compounds, 1.6% hits | AID 686970;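 note: NT is the 2HG producing partner of a matched IDH1 knockdown line; nearly all actives have a fitted effect of over 55% in size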
#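 Luminescent CellTiter-Glo readout after 48 hours of compound exposure at 37 degrees C defined viability of HT-1080-NT cells. Activity was normalized to DMSO wells and cell-free media wells; concentration-response curves were fitted and assigned curve classes.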
# TDP1 cell noCPT: qHTS for Inhibitors of human tyrosyl-DNA phosphodiesterase 1 (TDP1): qHTS in cells in absence of CPT. AID 686978, 2013. Potency, µM (highest dose often 46.2 µM), usual class: inhibitors. DT40 Tdp1-/- hTDP1 cells, no CPT, ATP luminescence, 48 h. 420,000 compounds, 15% hits; note: nearly all actives have a fitted effect of over 55% in size
#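 Cells were dispensed at 400 per well, compounds added by pin tool, plates incubated ≥48 hr at 37 °C, then CellTiter-Glo added for 30 min at room temperature before luminescence reading. Line: DT40 Tdp1-/- complemented with hTDP1; camptothecin omitted.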
# A number is an active result; 0 = inactive; ? = inconclusive; - = no result shown; [ ] = remark or other dose. An excerpt weighted towards active compounds, which were near 19% of everything screened. Calls come from the whole dose curve; as a rule, active = well fitted curve in the direction sought with a large enough effect; inconclusive = small, poorly fitted or top-dose-only effect, or another doubt; inactive = no such curve, though single readings can be large; an effect the other way counts as inactive or inconclusive.
SMILES,DT40 TDP1 CPT,KB-V1 MDR tox,KB-3-1 tox,HT1080 IDH1KD tx,HT1080NT lethal,TDP1 cell noCPT
Cn1cncc1C#Cc1ccc2cc(CCO)oc(=O)c2c1,0,0,0,0,0,0
CCOC(=O)c1nnn2c1nc(N1CCCCC1)c1ccccc12,?,?,0,0,0,?
CC(C)c1nc2ccc(C(=O)Nc3ccccc3F)cc2o1,7.31µM,0,?,-,-,5.8µM
CCC(c1nnnn1-c1c(C)cccc1C)N1CCN(C/C=C/c2ccccc2)CC1 (configuration not stated),6.5µM,?,?,?,18µM,7.3µM
CCCCn1nc(C(=O)Nc2c(C)n(C)n(-c3ccccc3)c2=O)c2ccccc2c1=O,0,?,0,0,0[9.24 µM],0
CC(C)(C)C(=O)Nc1cccc(OC(F)(F)C(F)Cl)c1 (configuration not stated),0,0,0,0,0,0
CN(C)c1ccc(NS(=O)(=O)c2cccc(Cl)c2)cc1,0,?,0,0,0,10.3µM
c1ccc2c(c1)CC(N1CCCCC1)c1ccccc1S2 (configuration not stated),?,0,0,0,0,?
Cc1ccc(/C=N\NC(=O)C2CN(S(=O)(=O)c3ccccc3)CCN2S(=O)(=O)c2ccccc2)cc1 (configuration not stated),?,0,0,0,0,18.4µM
CCOC(=O)C(=CNc1ccc2c(c1)CCN2C(C)=O)C(=O)OCC,21µM,0,0,0,0,7.3µM
CCOC(=O)Cn1nc(/C=C/c2ccc(C)cc2)ccc1=O,?,?,?,0,0,23µM
COc1ccc(CCNC(=O)c2ccc3[nH]c(C)c(C)c3c2)cc1OC,?,0,0,-,-,23.1µM
O=C(C[N+]12CN3CN(CN(C3)C1)C2)c1ccc(O)c(O)c1,10µM,0,0,-,-,?
COc1cc(NC(=O)c2ccc(-c3cccc([N+](=O)[O-])c3)o2)ccc1NC(=O)C(C)C,?,0,?,0,0,20.6µM
COc1ccc(-c2csc3ncn(Cc4ccccc4)c(=O)c23)cc1,?,0,0,0,0,?
C[C@@H]1CN[C@H](CCO)/C1=C\c1ccccc1,0,0,0,0,0,0
NNc1nc2c(F)cc(F)cc2s1,?,0,0,0,0,23µM
O=C(Nc1cc(Cl)cc(Cl)c1)c1cccc(OC(F)F)c1,18µM,16µM,13µM,0,0,?
Cc1ccc2ncc(C(=O)N3CCN(c4ccccc4F)CC3)c(=O)n2c1,0,?,0,-,-,0
COc1cc(OC)c(C(=O)OCC(=O)N2CCN(S(=O)(=O)c3ccc(C)cc3C)CC2)cc1OC,?,16.4µM,0,0,0,?
CCN(Cc1ccncc1)Cc1ccc2c(c1)CN(C(=O)c1ccc(C)cc1)CCO2,0[9.04 µM],-,-,-,-,?
CCN1CCN(c2nc3c(c(=O)[nH]c(=O)n3C)n2Cc2cccc(C)c2)CC1,0,0,0,0,0,0
COC(=O)c1c(C)oc2ccc(N(C(=O)c3ccncc3)S(=O)(=O)c3c(C)cc(C)cc3C)cc12,1.8µM,-,-,-,-,1.2µM
CCOC(=O)C1(CCc2ccccc2)CCN(Cc2cccc3nccnc23)CC1,21µM,0,0,0,0,16µM
C=CCN1C(=O)/C(=C/c2ccc(O)c(OC)c2)S/C1=N/c1nccs1,0,14.6µM,0,?,0,?
SMILES,DT40 TDP1 CPT,KB-V1 MDR tox,KB-3-1 tox,HT1080 IDH1KD tx,HT1080NT lethal,TDP1 cell noCPT
COc1cccc(NC(=O)CSC2=Nc3ccccc3C3=NC(CCC(=O)NC4CCCCC4)C(=O)N23)c1 (configuration not stated),?,0,0,-,-,?
CCNC(=S)N1CCN(c2cccc(C(F)(F)F)c2)CC1,14.6µM,0,0,0,0,13µM
CCOc1ccc(OCC(=O)NCCS(=O)(=O)N2CCN(c3ccc(OC)cc3)CC2)cc1,0,-,-,-,-,0
Nc1nc2ccc(Cl)cc2cc1C(=O)NCCc1ccc(O)cc1,?,?,?,?,0,18µM
O=C(COC(=O)CC1CCS(=O)(=O)C1)Nc1ccc(F)cc1 (configuration not stated),0,0,0,0,0,0
S=c1[nH]nc(-c2ccc(Br)cc2)n1-c1ccc2c(c1)OCCO2,?,0,0,0,0,18µM
COc1ccccc1N1CCN(C(=O)COc2cc(C)ccc2C)CC1,?,0,0,0,0,16µM
COc1cc(NC(=O)c2nn(C)c3c2CS(=O)(=O)c2ccccc2-3)cc(OC)c1,?,0,0,0,0,16.4µM
COc1ccc(N2CCN(c3ccc(S(=O)(=O)N(C(C)C)C(C)C)cn3)CC2)cc1,4.61µM,0,0,0,0,7.31µM
COc1cccc(C(=O)N(Cc2nc(-c3cccc(C)c3)no2)C(C)C)c1OC,?,0,0,0,0,18.4µM
O=S(=O)(c1ccccc1)N1CCCCC1CCc1ccccc1 (configuration not stated),?,?,0,0,0,13µM
CC(C)CN(C(=O)COC(=O)CCSc1ccc(Cl)cc1)c1c(N)n(Cc2ccccc2)c(=O)[nH]c1=O,?,0,0,0,0,18µM
CCC(=O)N1CCCc2cc(S(=O)(=O)N3CCN(c4ncccn4)CC3)ccc21,15µM,0,0,0,0,?
CCN(CC)CCn1c2c(c(SCC(=O)Nc3cc(C)on3)nc1=O)CCCC2,0,0,0,0,0,0
COc1ccc(NC(=O)c2cc(-c3ccco3)nc3ccccc23)cc1,0,0,0,?,?,?
CC(C)NC(=O)C1(C)CSCC(=O)N1Cc1cccc(F)c1 (configuration not stated),0,0,0,0,0,0
COC(=O)c1cnc(NC(=O)C2(C)CCN2C(=O)C(C)C)s1 (configuration not stated),0,0,0,0,0,0
O=C(O)CCCC(=O)Nc1ccccc1SCCS(=O)(=O)c1ccc(Cl)cc1,0,?,0,0,0,0
CN(C)c1ccc(C(=O)/C=C/c2cccnc2)cc1,?,?,18.4µM,?,?,?
COc1ccc(NC(=O)C2CCN(c3cc(-c4ccccc4)nc4ncnn34)CC2)cc1OC,18.4µM,?,?,?,?,23.1µM
O=C(Cn1c(=O)n(-c2ccc(F)c(Cl)c2)c(=O)c2sc3ccccc3c21)NC1CCCC1,0,0,0,-,-,0
COc1ccc(CN2CCCC(CNC(=O)c3ccc(F)cc3)C2)c(C)c1C (configuration not stated),0,0,0,0,0,?
CCOc1ccc(NC(=O)Cn2c(C)cc3ccccc3c2=O)cc1,0,?,0,-,-,0
